Assay results: PubChem BioAssay
The source made the active and inactive calls. Unless noted, how the calls were made is not given here.

What was measured:
[1] = A549 cell viability effects, profiling panel, calcein-AM fluorescence, 48 h, basal (AID 1162); settings: higher = more signal; further: test concentration not given here
[2] = adipocyte viability effects, profiling panel, cell-based, 3T3-L1 adipocytes, calcein-AM fluorescence, 48 h, basal (AID 1163); settings: 3T3-L1 adipocytes viability, higher = more signal; further: test concentration not given here
[3] = HepG2 cell viability effects, profiling panel, calcein-AM fluorescence, 48 h, basal (AID 1164); settings: higher = more signal; further: test concentration not given here
[4] = MM1S cell viability effects, profiling panel, calcein-AM fluorescence, 48 h, basal (AID 1165); settings: higher = more signal;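 further: viability of MM1S multiple myeloma cells under basal unstimulated conditions; test concentration not given here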
[5] = basal RPMI8226 viability, no added stimulus, profiling panel, cell-based, calcein-AM fluorescence, 48 h, PK04 Diversity Set (AID 1166); settings: RPMI8226 myeloma viability, higher = more signal;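 further: cells grown under basal conditions without added stimulus; test concentration not given here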
[6] = basal HepG2 mitochondrial membrane potential changes, profiling panel, cell-based, JC-1 fluorescence, 24 h, 100 nL compound (AID 1167); settings: higher = more signal; further: test concentration not given here
[7] = basal 3T3-L1 adipocyte mitochondrial potential changes, profiling panel, cell-based, JC-1 fluorescence, 3T3-L1 adipocytes, 24 h, 100 nL compound (AID 1168); settings: JC-1 mitochondrial fluorescence, higher = more signal, called active from +8 up or from −8 down; further: test concentration not given here
[8] = basal RPMI8226 mitochondrial membrane potential changes, profiling panel, cell-based, JC-1 fluorescence, 24 h, 100 nL compound (AID 1169); settings: RPMI8226 myeloma, JC-1 mitochondrial potential fluorescence, higher = more signal; further: test concentration not given here
[9] = basal MM1S mitochondrial membrane potential changes, profiling panel, cell-based, JC-1 fluorescence, 24 h, 100 nL compound (AID 1170); settings: higher = more signal; further: test concentration not given here
[10] = A549 lung cancer cell viability effects, profiling panel, resazurin fluorescence, 24 h, PK04 Diversity Set (AID 1171); settings: higher = more signal, called active from +8 up or from −8 down; further: test concentration not given here
[11] = HepG2 liver cancer cell viability effects, profiling panel, resazurin fluorescence, 24 h, PK04 Diversity Set (AID 1172); settings: higher = more signal; further: test concentration not given here
[12] = basal S. cerevisiae growth modulation, no modifier, primary screen, OD600, strain BY4716, 24 h, basal condition (AID 1173); settings: OD600, 24 h, higher = more signal, called active from +8 up or from −8 down
[13] = MM1S myeloma cell viability, profiling panel, resazurin fluorescence, basal, 24 h, PK04 Diversity Set (AID 1174); settings: higher = more signal, called active from +8 up or from −8 down;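 further: MM1S multiple myeloma cell line; test concentration not given here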
[14] = molecular target: Dihydroorotate dehydrogenase (quinone), mitochondrial (Plasmodium falciparum (isolate 3D7)) (UniProt Q08210); test: PfDHODH enzyme inhibitors, primary screen, biochemical, C-terminal His tag, absorbance 600 nm (AID 1175); settings: DCIP absorbance 600 nm, higher = more signal, called active from +8 up or from −8 down;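 further: recombinant parasite enzyme with a five histidine tag at its C terminus; test concentration not given here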
[15] = P. aeruginosa biofilm formation inhibitors, primary screen, strain PAO1, LB-PBS medium, absorbance 600 nm (AID 1176); further: test concentration not given here; settings: P. aeruginosa PAO1 growth/biofilm, A600, 12 h; higher = more signal
[16] = S. cerevisiae RM11-1a growth modifiers, primary screen, strain RM11-1a, OD600, basal, 24 h (AID 1177); settings: OD600, 24 h, higher = more signal, called active from +8 up or from −8 down;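 further: cultures grown under basal conditions with no added stressor; test concentration not given here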
[17] = E. coli acrAB mutant growth effects, primary screen, E. coli filamentation inducers, strain DRC39, OD650, 24 h (AID 1178); settings: higher = more signal, called active from +8 up or from −8 down;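 further: growth measured as culture turbidity by optical density at 650 nm; test concentration not given here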
[18] = E. coli acrAB mutant growth effects, primary screen, E. coli filamentation inducers, strain DRC39, OD650, 48 h (AID 1179);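 further: screen aims at cell division blockers that make cells filament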; settings: E. coli DRC39 delta-acrAB growth, higher = more signal, called active from +8 up or from −8 down
[19] = RPMI8226 myeloma cell viability, profiling panel, resazurin fluorescence, basal, 24 h, PK04 Diversity Set (AID 1180); settings: higher = more signal;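 further: RPMI8826 multiple myeloma cell line at 5000 cells per well; test concentration not given here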
[20] = molecular target: E3 ubiquitin-protein ligase XIAP (Homo sapiens) (UniProt P98170); test: XIAP binders, primary screen, biophysical, small-molecule microarray, fluorescence 635 nm (AID 1181); settings: small-molecule microarray binding, higher = more signal;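 further: score merges 667 nm emission and signal to noise over triplicate slides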
E3 ubiquitin-protein ligase XIAP (Homo sapiens), sequence (P98170 whole entry, looked up): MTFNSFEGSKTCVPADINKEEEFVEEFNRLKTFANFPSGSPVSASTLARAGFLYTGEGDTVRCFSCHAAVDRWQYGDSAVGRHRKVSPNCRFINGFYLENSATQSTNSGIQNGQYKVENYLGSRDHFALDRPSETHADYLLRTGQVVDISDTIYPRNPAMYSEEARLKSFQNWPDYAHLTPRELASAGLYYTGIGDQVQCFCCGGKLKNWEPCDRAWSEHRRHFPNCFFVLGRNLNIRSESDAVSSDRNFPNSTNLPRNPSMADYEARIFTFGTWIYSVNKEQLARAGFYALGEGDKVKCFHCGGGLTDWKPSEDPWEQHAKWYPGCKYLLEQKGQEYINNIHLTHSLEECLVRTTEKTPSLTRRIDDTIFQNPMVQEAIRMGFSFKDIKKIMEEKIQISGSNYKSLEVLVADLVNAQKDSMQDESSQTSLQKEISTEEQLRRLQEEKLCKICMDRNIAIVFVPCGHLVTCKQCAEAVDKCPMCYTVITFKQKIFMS

Dihydroorotate dehydrogenase (quinone), mitochondrial (Plasmodium falciparum (isolate 3D7)), sequence (Q08210 whole entry, looked up): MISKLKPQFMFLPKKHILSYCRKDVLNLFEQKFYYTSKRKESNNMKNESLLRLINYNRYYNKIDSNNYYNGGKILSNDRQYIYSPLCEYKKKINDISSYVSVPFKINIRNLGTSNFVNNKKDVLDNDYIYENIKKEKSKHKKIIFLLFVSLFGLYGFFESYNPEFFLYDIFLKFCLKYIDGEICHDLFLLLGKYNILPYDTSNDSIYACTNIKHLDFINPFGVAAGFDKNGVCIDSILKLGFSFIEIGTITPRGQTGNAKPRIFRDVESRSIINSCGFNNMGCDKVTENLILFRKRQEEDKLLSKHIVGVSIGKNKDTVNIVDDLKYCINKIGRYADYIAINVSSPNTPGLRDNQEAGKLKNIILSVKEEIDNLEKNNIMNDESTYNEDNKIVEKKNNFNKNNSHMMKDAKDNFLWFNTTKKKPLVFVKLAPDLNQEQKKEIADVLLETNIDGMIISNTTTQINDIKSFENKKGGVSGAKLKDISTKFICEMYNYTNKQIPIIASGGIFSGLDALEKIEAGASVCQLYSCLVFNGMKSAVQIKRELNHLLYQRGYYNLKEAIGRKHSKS

SMILES	z-score [1]	z-score [2]	z-score [3]	z-score [4]	z-score [5]	z-score [6]	z-score [7]	z-score [8]	z-score [9]	z-score [10]	z-score [11]	z-score [12]	z-score [13]	composite z-score [14]	z-score [15]	z-score [16]	z-score [17]	z-score [18]	z-score [19]	composite z-score [20]
C#CCCCON=C1C[C@@H](O)[C@@H](O)[C@@H]2[C@@H]3C(=O)N(Cc4ccc5c(c4)OCO5)C(=O)[C@@H]3CC[C@H]12	0.391	-0.027	-0.464	0.484	0.0196	-0.537	-0.0334 (inactive)	-0.427	-0.778	0.495 (inactive)	0.168	0.0943 (inactive)	-0.255 (inactive)	-0.338 (inactive)	-0.708 (inactive)	0.162 (inactive)	0.483 (inactive)	0.961 (inactive)	0.126	-0.127
COCCOC(=O)N1C(=O)[C@@]2(c3cc(C#CCCO)ccc31)[C@H](c1ccc(O)cc1)N1[C@H](c3ccccc3)[C@H](c3ccccc3)OC(=O)[C@H]1[C@@H]2C(=O)Nc1nc2ccccc2s1	0.615	1.62	-0.425	-0.24	-1.53	-3.45	-2.22 (inactive)	-0.684	-1.11	-0.192 (inactive)	0.484	-0.297 (inactive)	-0.617 (inactive)	0.864 (inactive)	0.485 (inactive)	0.39 (inactive)	0.438 (inactive)	-0.619 (inactive)	0.179	0.267
CC(=O)NCCCC[C@@H]1NC(=O)[C@@H]2C[C@H](C(=O)NCc3ccc(F)cc3)[C@H](c3cccc(OCCO)c3)N2C1=O	0.53	0.0222	0.64	-0.0893	-0.12	-0.0575	-0.568 (inactive)	-0.3	-0.513	-0.12 (inactive)	-0.352	0.473 (inactive)	0.0366 (inactive)	-0.79 (inactive)	0.298 (inactive)	0.625 (inactive)	-0.34 (inactive)	-0.17 (inactive)	0.168	-0.335
C=C(C)[C@@H]1CC=C(C(O)C2C=CC3C(=O)NC(=O)C3N2Nc2ccccn2)CC1 (stereo not given in full)	-0.592	-1.11	-0.914	0.0217	-0.97	-1.66	0.344 (inactive)	0.921	-0.0607	-0.981 (inactive)	-1.3	-0.252 (inactive)	-1.48 (inactive)	0.291 (inactive)	1.99 (inactive)	-0.0819 (inactive)	-0.575 (inactive)	-0.339 (inactive)	-2.2	0.287
O=C1C2C=CC(C(O)C#Cc3ccccc3)N(Nc3ccccc3)C2C(=O)N1c1ccccc1 (stereo not given)	-0.284	-1.26	-0.374	0.0195	-0.619	-1.53	-0.869 (inactive)	-0.449	-0.41	0.0504 (inactive)	0.198	-3.55 (inactive)	-0.279 (inactive)	-0.766 (inactive)	0.875 (inactive)	0.143 (inactive)	-0.169 (inactive)	-0.143 (inactive)	0.0581	-0.189
C[N+](C)(C)CCCCNC(=O)[C@H]1C[C@H]2C(=O)NCC(=O)N2[C@H]1c1cccc(OCCO)c1	-0.471	-0.387	-0.347	-0.0358	0.311	-1.13	-0.373 (inactive)	-0.074	-0.314	-0.0078 (inactive)	0.052	0.167 (inactive)	-0.935 (inactive)	-29.2 (active)	1 (inactive)	0.105 (inactive)	-0.158 (inactive)	-0.271 (inactive)	-1.15	0.133
CCCC=C(CCC)[C@@H](NS(=O)(=O)c1cccc(C(F)(F)F)c1)c1ccc(C(=O)OC)cc1	-0.336	-0.0748	-1.07	-0.008	-0.341	-1.25	-0.413 (inactive)	0.0542	-1.04	0.206 (inactive)	1.18	0.661 (inactive)	0.179 (inactive)	-0.237 (inactive)	-0.94 (inactive)	-0.279 (inactive)	-0.0305 (inactive)	-0.0262 (inactive)	-0.16	0.0506
CCOC(=O)C1=CC[C@@H](c2ccc(-c3ccc(OCc4ccccc4)cc3)c(OC)c2)N(S(=O)(=O)c2ccc(C)cc2)[C@H]1c1ccccc1	-0.603	-0.416	0.418	-1.23	-0.119	4.16	0.51 (inactive)	-0.161	-1.54	0.751 (inactive)	0.899	0.0553 (inactive)	0.25 (inactive)	0.917 (inactive)	0.325 (inactive)	-0.0764 (inactive)	0.263 (inactive)	1.3 (inactive)	0.894	-0.02
CN(C)c1ccc(C(O)C2C=CC3C(=O)NC(=O)C3N2Nc2ccc(Cl)cc2Cl)cc1 (stereo not given)	-0.602	0.117	-0.675	0.463	-0.792	-1.26	-1.06 (inactive)	-0.752	0.261	-0.555 (inactive)	-0.492	0.454 (inactive)	-1.44 (inactive)	0.438 (inactive)	0.683 (inactive)	0.839 (inactive)	0.221 (inactive)	0.0462 (inactive)	-1.44	0.0914
